Assay outcomes: PubChem BioAssay, several laboratories
HIF-2a block: HIF-2a inhibition; 786-0 RCC cells HIF-2a reporter, luciferase luminescence, overnight; inhibition, % at 18.8 µM; 0.72% of 360,000 active;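 active means inhibition of the luminescence signal of 40% or more relative to plate controls, in a single-dose primary screen at 18.75 µM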
TRPM1 prom inh: MITF TRPM1 promoter inhibition in SK-MEL-5 cells. SK-MEL-5 TRPM1 promoter luciferase, 24 h. inhibition, % at 12.5 µM. 0.83% of 330,000 active;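 active means mean inhibition across replicates of 60% or more, whatever share of single replicates reaches that level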
Peg3 prom inh: reduces Peg3 promoter-driven luciferase expression in HeLa | 1.7% of 360,000 active | HeLa PEG-Prom luciferase reporter, luminescence, overnight | inhibition, % at 20 µM;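 active means inhibition of at least 50% at 20 µM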
KKLEB cytotox: CF airway cell cytotoxicity counter-screen | KKLEB CF airway cells viability, ATPlite luminescence, overnight; stronger effect = lower value; cells stimulated with P. aeruginosa culture filtrate | activity change (cytotoxicity), % at 5 µM | 0.36% of 360,000 active | AID 602141;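 active means corrected activity change at or below -50% at 5 µM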
CHOP inh: inhibitors of CHOP induction in ER stress response. inhibition, % at 10 µM. 3.8% of 220,000 active. CHO-K1 CHOP-promoter luciferase, tunicamycin-induced, 15-18 h;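 active means compounds that reduced the stress-induced luciferase reporter signal by more than about 70% of percent inhibition, limit read from the data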;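 further: 0% = tunicamycin plus vehicle and 100% = wells without tunicamycin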
CF NFkB block: inhibitors of cystic fibrosis induced NF-kB; KKLEB NF-kB-GFP reporter, PAF-induced, GFP fluorescence overnight; inhibition, % at 5 µM; 0.86% of 360,000 active; AID 588850;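 active means at least 50% inhibition at 5 µM, scaled per plate between neutral and stimulator controls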;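 further: PAF is a Pseudomonas aeruginosa culture filtrate used as stimulus; plate controls were PAF-stimulated DMSO wells for no effect and unstimulated DMSO wells for full effect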
Active calls of the source: *. A selection: hits, their analogues and other compounds. The true share with any hit is near 4.3%.

`CN1CCN(c2ccc(-c3cc(NC=O)c4ncc(-c5ccc(F)c(Cl)c5)n4c3)cc2)CC1` gave HIF-2a block -143, Peg3 prom inh 96*, KKLEB cytotox -12 and CF NFkB block -9.
C[C@]12CC[C@@H]3c4cc(O)c(O)cc4CC[C@H]3[C@@H]1CC[C@@H]2O was read as HIF-2a block 5, TRPM1 prom inh -4, Peg3 prom inh 5, KKLEB cytotox 16, CHOP inh -104 and CF NFkB block 55*.
Screening COc1ccc2c(c1)CSC(c1ccccc1)C2=O (stereo unspecified) returned HIF-2a block -184, Peg3 prom inh -164, KKLEB cytotox 10 and CF NFkB block -78.
Screening O=C1CC(c2ccccc2)CC(O)=C1C=Nc1ccc(Cl)cc1 (stereo unspecified) returned HIF-2a block -15, TRPM1 prom inh -5, Peg3 prom inh -22, KKLEB cytotox 4, CHOP inh 83* and CF NFkB block 5.
Cc1ccc(-c2nnn(CC(=O)Nc3cccc4c3CCCC4)n2)o1 was read as HIF-2a block 16, TRPM1 prom inh 6, Peg3 prom inh 12, KKLEB cytotox -4, CHOP inh 81* and CF NFkB block 0.
Screening O=C1C=C(Nc2ccccc2O)c2ccccc2C1=O returned HIF-2a block -10, TRPM1 prom inh 100*, Peg3 prom inh 28, KKLEB cytotox -64*, CHOP inh -22 and CF NFkB block 64*.
Cc1nc(CN(C)c2ncnc3ccc(-c4ccc5c(c4)OCO5)cc23)cs1 was read as HIF-2a block 55*, Peg3 prom inh 32, KKLEB cytotox -13 and CF NFkB block -19.
`CCOC(=O)c1ccc(NC(=O)c2nc[nH]c2C(=O)NC2CCN(C(=O)OC(C)(C)C)CC2)cc1` gave HIF-2a block 7, TRPM1 prom inh 7, Peg3 prom inh 27, KKLEB cytotox -3, CHOP inh 85* and CF NFkB block 4.
CSc1nc(N2CCOCC2)c2c(c1C#N)CCCCC2 was read as HIF-2a block 29, TRPM1 prom inh 3, Peg3 prom inh 9, KKLEB cytotox -7, CHOP inh 73* and CF NFkB block 24.
O=[N+]([O-])c1cccc(/C=N/n2c(C3CCCCC3)n[nH]c2=S)c1 was read as HIF-2a block 8, TRPM1 prom inh 6, Peg3 prom inh 5, KKLEB cytotox -10, CHOP inh 82* and CF NFkB block 21.
`COc1ccc(OC)c(NC(=O)c2cc(-c3ccc(C)cc3O)n[nH]2)c1` gave HIF-2a block -52, TRPM1 prom inh -19, Peg3 prom inh -45, KKLEB cytotox 1, CHOP inh 87* and CF NFkB block -16.
For CC(C)CC(N)c1csc(NC(=O)Nc2ccccc2Cc2ccccc2)n1 (stereo unspecified) the results were HIF-2a block -3, Peg3 prom inh 86*, KKLEB cytotox -9 and CF NFkB block -2.
CCCOC(=O)c1ccc(-c2c(C)noc2-c2ccc(OC)cc2O)o1 was read as HIF-2a block 18, TRPM1 prom inh -3, Peg3 prom inh 10, KKLEB cytotox 4, CHOP inh 93* and CF NFkB block 25.
FC(F)(F)c1cc(-c2ccco2)nc(NCc2cccs2)n1 was read as HIF-2a block 11, TRPM1 prom inh 8, Peg3 prom inh 6, KKLEB cytotox 0, CHOP inh -24 and CF NFkB block 3.
Screening NC(CO)c1csc(Nc2ccc(C(F)(F)F)cn2)n1 (stereo unspecified) returned HIF-2a block -25, Peg3 prom inh -18, KKLEB cytotox 5 and CF NFkB block 7.
Cc1c(C(=O)NC2CCOC2)oc2c(F)cccc12 (stereo unspecified) was read as HIF-2a block -251, TRPM1 prom inh -79, Peg3 prom inh -298, KKLEB cytotox 2 and CF NFkB block -12.
`S=C(NCc1ccco1)N1CCN(C(c2ccccc2)c2ccccc2)CC1` gave HIF-2a block 16, TRPM1 prom inh 3, Peg3 prom inh 9, KKLEB cytotox 4, CHOP inh 72* and CF NFkB block 12.
Screening O=C(OC1CCOC1=O)C1CCN(S(=O)(=O)c2c(Cl)cccc2Cl)CC1 (stereo unspecified) returned HIF-2a block 16, TRPM1 prom inh 1, Peg3 prom inh 22, KKLEB cytotox 4 and CF NFkB block -17.
O=C(/C=C/c1ccccc1)CCN1CCOCC1 was read as HIF-2a block -8, TRPM1 prom inh -3, Peg3 prom inh 92*, KKLEB cytotox -7 and CF NFkB block 7.
COc1cc2c(cc1OC)C(C(=O)Nc1ccc(F)c(Cl)c1)CC(=O)N2 (stereo unspecified) was read as HIF-2a block 18, TRPM1 prom inh 8, Peg3 prom inh 11, KKLEB cytotox 7 and CF NFkB block 2.
`CC(Oc1ccc(F)cc1)C(=O)N(CCC1=CCCCC1)c1c(N)n(Cc2ccccc2)c(=O)[nH]c1=O` (stereo unspecified) gave HIF-2a block 21, TRPM1 prom inh 13, Peg3 prom inh 13, KKLEB cytotox 7 and CF NFkB block 25.
`O=C(CSc1nc2ccc(NC(=O)CSc3nnnn3-c3ccccc3)cc2s1)Nc1ccccc1` gave HIF-2a block -7, TRPM1 prom inh 8, Peg3 prom inh 35, KKLEB cytotox -65*, CHOP inh 36 and CF NFkB block 61*.
For C[C@H]1[C@H](C)CC[C@]2(C(=O)O)CC[C@]3(C)C(=CC[C@@H]4[C@@]5(C)C[C@@H](O)[C@H](O)C(C)(C)[C@@H]5CC[C@]43C)[C@H]12 the results were HIF-2a block 35, TRPM1 prom inh 7, Peg3 prom inh 23, KKLEB cytotox -12, CHOP inh 72* and CF NFkB block 12.
For CC1(C(=O)NS(=O)(=O)c2ccc(C#N)cc2)CCN1C(=O)C1(c2ccccc2)CCCC1 (stereo unspecified) the results were HIF-2a block 13, Peg3 prom inh 22, KKLEB cytotox -10 and CF NFkB block 15.
For COc1cc(/C=C/c2ccc3cccc(OC)c3n2)c(OC(C)=O)c([N+](=O)[O-])c1 the results were HIF-2a block 9, TRPM1 prom inh 14, Peg3 prom inh 18, KKLEB cytotox -14, CHOP inh 38 and CF NFkB block 20.
For C=CCNC(=S)NNc1nc(N2CCCC2)nc(N2CCCC2)n1 the results were HIF-2a block 23, TRPM1 prom inh 17, Peg3 prom inh 22, KKLEB cytotox 4 and CF NFkB block -16.
